# From PubChem
# PERK inhibitor = inhibitors of human PERK kinase; Q9NZJ5; actives 0.17% (n = 220,000); inhibition, % at 5.6 µM; CHO PERK-DD fusion, SEAP luminescence translation reporter;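 active = inhibition above the mean inhibition of all tested compounds plus 3 SD, set separately per screening campaign, cut at about 2.9% in these data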;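 also: PERK kinase domain activated by AP20187 dimerizer at 100 nM; 0% = DMSO with dimerizer and 100% = rapamycin at 8.4 µM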
# ROMK mod = modulators of human ROMK potassium channel; Tet-inducible ROMK, thallium flux fluorescence; actives lie on both sides; actives 2% (n = 130,000); B-score at 10 µM;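 active = signal ratio slope over the read window, or its plate-corrected B-score, at least 3 SD from the plate mean, either direction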;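 also: B-score of the F/F0 ratio slope over 7 to 12 s after thallium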
# Target sequence (P48048 whole entry, looked up): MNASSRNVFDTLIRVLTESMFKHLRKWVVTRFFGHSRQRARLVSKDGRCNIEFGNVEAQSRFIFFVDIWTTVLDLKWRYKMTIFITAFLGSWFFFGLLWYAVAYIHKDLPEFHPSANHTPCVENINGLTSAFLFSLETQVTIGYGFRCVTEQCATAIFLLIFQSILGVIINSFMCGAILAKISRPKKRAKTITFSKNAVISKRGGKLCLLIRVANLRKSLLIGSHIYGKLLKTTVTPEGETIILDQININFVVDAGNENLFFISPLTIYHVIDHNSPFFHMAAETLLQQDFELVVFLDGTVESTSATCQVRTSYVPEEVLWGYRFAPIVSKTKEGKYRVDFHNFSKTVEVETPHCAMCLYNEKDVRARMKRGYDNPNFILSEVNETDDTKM
# Arbovirus inh = arbovirus infection inhibition | AID 1251 | inhibition, % at 10 µM | arbovirus infection cell-based antiviral screen | actives 0.37% (n = 200,000); in the data active = inhibition above about 30%
# WT yeast gro inh = growth inhibition of WT yeast, mitochondrial fusion screen | mitochondrial fusion phenotypic screen, WT strain | inhibition, % at 10 µM | actives 2.1% (n = 190,000) | AID 1362; in the data active = inhibition above about 58%; tested in S. cerevisiae
# ROMK hit retest = confirmation of human ROMK potassium channel modulators; ROMK thallium flux, fluorescence ratio; stronger effect = lower value; shares compounds with ROMK mod; normalized thallium flux (F/F0 slope) at 10 µM; AID 1917; actives 54% (n = 3,000);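 active = Flux at 10 µM at least 3 SD below or above vehicle control mean in one or both replicates; inconclusive = no clear call, values can overlap the other calls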
# Starred values were filed as active, the others as inactive; u = inconclusive; x = no result shown. Rows were chosen to be rich in hits. Some 3.3% of all compounds tested hit in one or more screens of this group.
SMILES,PERK inhibitor,ROMK mod,Arbovirus inh,WT yeast gro inh,ROMK hit retest
CCCS(=O)(=O)c1c(S(=O)(=O)CCC)c2cnccn2c1C(=O)c1ccc(CC)cc1,-1,-4.1*,2,-21,0.066*
Cn1c(=O)c2ncn(CC(=O)Nc3nc(-c4ccc(Cl)cc4)cs3)c2n(C)c1=O,0,-0.0029,10,-2,x
CCOc1cccc(C2NC(=S)NC(C)=C2C(=O)Nc2ccccc2)c1 (stereo not drawn),1,x,-3,-12,x
COc1cccc2[nH]c3c(N4CCc5ccccc5C4)ncnc3c12,-2,-0.51,x,x,x
COC(=O)C1=CN(CCCN2CCCC2=O)C=C(C(=O)OC)C1c1ccccc1C(F)(F)F,0,x,1,6,x
O=C(NCCNC(=O)c1cc(OCC(F)(F)F)ccc1OCC(F)(F)F)Nc1cccc(C(F)(F)F)c1,-1,x,-19,-4,x
CCOC(=O)c1c(-c2ccccc2Cl)csc1NC(=O)c1cc(S(=O)(=O)N2CCOCC2)ccc1C,0,x,-3,5,x
CCn1c(-c2cccc(S(=O)(=O)N3CCCC3)c2)n[nH]c1=S,1,x,x,x,x
COc1ccccc1C(=O)NCCNC(=O)c1ccco1,0,-0.35,1,-4,0.076
CN(C(=S)Nc1ccc(F)cc1)C1(c2ccccc2Cl)CCCCC1=O (stereo not drawn),-1,x,0,12,0.08
Nc1nc(NCc2ccco2)nc(N2CCCCCC2)c1[N+](=O)[O-],0,x,10,-17,0.062*
Nc1nc(NCc2ccc(Cl)cc2)nc(NCCO)c1[N+](=O)[O-],-1,x,x,x,0.071
Oc1ccc(Nc2nc(NCC3CCCO3)c3ccccc3n2)cc1 (stereo not drawn),0,-5.5*,41*,3,0.055*
COCCCNC(=O)c1cccn2c(=O)c3cc4ccccc4cc3nc12,0,x,-23,44,0.054*
CN1CCN(/N=C/c2ccc(-c3ccc([N+](=O)[O-])cc3Cl)o2)CC1,0,-3.8*,-10,32,0.045*
CCOc1ccc(NC(=O)C[n+]2ccc(N(C)C)cc2)cc1,1,0.13,0,-6,x
COc1ccc(NC(=O)c2ccc(-c3ccc(C)c4ccccc34)o2)cc1,0,1.7*,10,10,0.075
CCCCNC(=O)C(=O)NCCCn1ccnc1,0,0.43,0,-6,x
COc1ccc(Cn2nnnc2C(c2cc3cc(C)ccc3[nH]c2=O)N2CCN(C)CC2)cc1 (stereo not drawn),0,-3,-3,4,0.076
CSc1cccc(NC(=O)C2CCCN2S(=O)(=O)c2ccc(Br)s2)c1 (stereo not drawn),-1,-3.1*,14,27,0.061*
Cc1ccc(S(=O)(=O)Nc2ccc(S(=O)(=O)N3CCCC3)cc2)cc1,0,x,2,-1,x
CC[C@H](C)[C@H](NC(N)=O)C(=O)NCCc1ccc(OC)cc1,2,x,x,x,x
CC(C)c1cc(C(=O)Nc2cc(Br)ccc2O)no1,1,0.46,21,35,x
CC1(C)C2CC=C(/C=N/NC(=S)Nc3cccnc3)C1C2 (stereo not drawn),0,-3.1*,-2,15,0.078
O=C1c2ccc(-c3nc4ccccc4o3)cc2C(=O)N1Cc1cccnc1,1,0.34,x,x,x
SMILES,PERK inhibitor,ROMK mod,Arbovirus inh,WT yeast gro inh,ROMK hit retest
O=C(COC(=O)Cc1ccc(Br)cc1)NC1CCCCCC1,0,0.26,3,-3,x
Cc1ccc(NC(=O)c2nc(C)n(-c3ccc([N+](=O)[O-])cc3)n2)cc1,1,x,22,3,u
Cc1ccc(/C=C2\Oc3c(ccc(O)c3CN3CCN(C)CC3)C2=O)cc1,1,x,4,-4,x
COc1ccccc1CNC(=O)C/C(C)=N/NC(=O)COc1ccc(C)cc1Br,3,2.8*,-13,-6,0.078
Cc1ccccc1-c1nnc(NC(=O)c2cc3ccccc3oc2=O)s1,0,-0.0076,-4,0,x
O=C(Nc1nc2ccsc2c(=O)s1)c1ccc(Cl)cc1,2,-0.4,x,x,x
COc1ccc(C(=O)NCc2ccc(S(N)(=O)=O)cc2)cc1[N+](=O)[O-],1,-13*,15,3,0.089
Cc1ccc(C)c(-n2nnnc2Sc2nnnn2-c2ccccc2)c1,1,-4.6*,-38,-42,0.058*
CC(C)OC(=O)C[N+](C)(C)CCN1C(=O)C2C(c3ccccc3)C=CC(c3ccccc3)C2C1=O (stereo not drawn),1,-3.3*,7,4,u
CNc1ccccc1C(=O)OCC(C)=O,1,0.05,4,-6,x
O=C(CC1C=Cc2ccccc2N1C(=O)c1ccccc1)c1ccccc1 (stereo not drawn),1,x,x,x,x
COC(=O)c1ccc(NCCC(=O)O)cc1,1,x,7,-7,x
CC1=NOC(=O)/C1=C\c1ccc(-c2ccccc2Br)o1,1,-8.7*,-23,72*,0.062*
CCOc1c(Br)cc(CNc2ccc3c(c2)OCCO3)cc1OC,0,3.4,-7,-4,x
COc1ccc(S(=O)(=O)N2CCCCCC2)cc1C(=O)OC(C)C(N)=O (stereo not drawn),1,x,x,x,x
O=C1c2ccccc2C(=O)N1CCCCN(C(=O)c1cc2ccccc2oc1=O)c1ccc(Cl)cc1,0,-2.3*,-1,16,0.077
CN(C1CCCCC1)S(=O)(=O)c1ccc(Cl)c(C(=O)O)c1,1,x,-2,-4,x
O=C(NC(Nc1nc2ccc([N+](=O)[O-])cc2s1)(C(F)(F)F)C(F)(F)F)c1ccccc1Cl,-1,x,-36,84,u
CCOc1ccc(C(=O)NC(=S)Nc2cccc(S(=O)(=O)NC3=NCCC3)c2)cc1,0,5.7*,-18,-19,0.096
Cc1ccc(Cl)cc1N1CCN(S(C)(=O)=O)CC1,1,-0.1,8,2,x
C/C(CCC(=O)OC[C@H]1O[C@H](C#Cc2ccccc2)C=C[C@@H]1Oc1ccc(C)cc1)=N\O[C@@H](C)CN1CCCCc2nc(C)c(C)cc21,0,-2.2,7,20,x
Nc1c(C=C2C=CC(=O)C=C2)c(=O)nc2snc(SCc3ccccc3)n12,1,x,x,x,u
Cc1cc(Cl)ccc1OCc1cn2cccnc2n1,0,4.1*,6,-6,u
C=CCNC(=O)/C(C#N)=C\c1cc(Cl)c(OCC)c(OC)c1,0,-2.9*,1,6,0.044*
CCN1CCN(C(=O)/C(C#N)=C/c2ccc(OC(F)F)cc2)CC1,0,-3.6*,0,14,0.047*
COCCNC(=O)/C(C#N)=C/c1c(F)cccc1Cl,1,-3.7*,-12,42,0.037*
COc1ccc(NC(=S)NCCCCCC(=O)C[N+](=O)[O-])cc1,0,1.1*,0,12,0.092
O=C(NNC1CC(=O)N(c2ccc(F)cc2)C1=O)c1cccnc1 (stereo not drawn),0,-1,x,x,x
